Measurements reported in PubChem BioAssay AID651636 (Sanford-Burnham Center for Chemical Genomics, 2012).
The campaign covered roughly 360,000 compounds. About 3,000 (0.83%) were called active. The entries come from a sample that favours actives as a whole. A number with no mark means an inactive call. No stated cut-off is given here; in the data, active means inhibition above about 38%; inactive means the rest.

The compounds below were run against G-protein coupled receptor 183 (Homo sapiens) (UniProt P32249) (assay: EBI2 receptor antagonists, beta-arrestin recruitment, primary screen, cell-based, luminescence, 7a,25-OHC stimulation, uHTS (AID 651636;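 further: enzyme fragment complementation signal reports receptor beta-arrestin coupling in cells; 0% = agonist plus DMSO wells and 100% = wells without agonist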)). Conditions: 7a,25-OHC stimulated, at 5 µM, stronger effect = higher value.
G-protein coupled receptor 183 (Homo sapiens), sequence (P32249 whole entry, looked up, the tested form may be a part): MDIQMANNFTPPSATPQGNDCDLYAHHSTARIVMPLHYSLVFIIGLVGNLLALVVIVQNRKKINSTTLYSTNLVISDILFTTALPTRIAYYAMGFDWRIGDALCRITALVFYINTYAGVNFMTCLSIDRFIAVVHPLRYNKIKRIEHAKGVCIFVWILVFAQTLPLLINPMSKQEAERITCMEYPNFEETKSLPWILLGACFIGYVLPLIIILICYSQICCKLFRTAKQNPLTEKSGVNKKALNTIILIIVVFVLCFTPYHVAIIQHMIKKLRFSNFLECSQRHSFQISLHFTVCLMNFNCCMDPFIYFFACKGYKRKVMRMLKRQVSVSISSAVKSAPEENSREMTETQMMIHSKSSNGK

Question: With `Cc1sc(NC(=O)C2C3CCC(O3)C2C(=O)O)c(C(=O)OC(C)C)c1-c1ccc(Cl)cc1` (stereo not given) as the compound, how does the inhibition read?
Answer: 2.12%

Question: How did the inhibition turn out when `CCCc1[nH]nc2c1C(c1ccc(Br)s1)C(C#N)=C(N)O2` (stereo not given) was run?
Answer: -18.9%

Question: For `Cc1cc(Cl)c2oc(C(=O)N(C)C(C)c3ccccn3)c(C)c2c1` (stereo not given), which inhibition is on record?
Answer: 4.48%

Question: For `N#C/C(=C\c1ccccc1)c1n[nH]c(Cn2cncn2)n1`, which inhibition is on record?
Answer: -5.28%

Question: `COc1ccc(N2CCN(C(c3cc4ccc(C)cc4[nH]c3=O)c3nnnn3C3CCCC3)CC2)cc1` (stereo not given) was tested. Which inhibition did it give?
Answer: 2.46%

Question: With `CC(=O)c1ccc(S(=O)(=O)N2CCN(C(=O)/C=C/c3ccc4ccccc4n3)CC2)cc1` as the compound, how does the inhibition read?
Answer: 62.3% (active)

Question: `COc1cccc(CNC(=O)C2CCN(S(=O)(=O)c3cccc4cccnc34)CC2)c1` was tested. Which inhibition did it give?
Answer: -6.22%

Question: With `COC(=O)c1cccc(NS(C)(=O)=O)c1` as the compound, how does the inhibition read?
Answer: 1.19%

Question: With `CSCCC(C(=O)NC1=NCCS1)N1C(=O)c2ccccc2C1=O` (stereo not given) as the compound, how does the inhibition read?
Answer: 1.85%

Question: Which inhibition does the source give for `N#Cc1ccc(C2=CC(=O)C[C@H](c3ccc(Cl)cc3)C2)cc1` here?
Answer: 80.3% (active)

Question: `COc1cc(/C=C(\C#N)C(=O)Nc2ccc3ccccc3c2)c([N+](=O)[O-])cc1OC` was tested. Which inhibition did it give?
Answer: 49.6% (active)

Question: How did the inhibition turn out when `O=C(NCCN1CCCC(O)C1)c1cc(COc2c(F)cccc2F)on1` (stereo not given) was run?
Answer: -9.61%

Question: How did the inhibition turn out when `COc1ccc(C2Nc3ccccc3C(=O)N2c2ccc(Cl)cc2)cc1Cn1cc([N+](=O)[O-])cn1` (stereo not given) was run?
Answer: 4.76%

Question: With `COc1ccc([C@H]2CC(=O)C=C(/C=C/c3ccccc3)C2)cc1` as the compound, how does the inhibition read?
Answer: 34.9%

Question: For `O=C(NCCCc1ccccc1)C1CCC(=O)N(CCc2ccc(Cl)cc2)C1` (stereo not given), which inhibition is on record?
Answer: 63.7% (active)

Question: Which inhibition does the source give for `COc1ccc2cc(C3=CC(=O)C[C@H](c4ccc5c(c4)OCO5)C3)ccc2c1` here?
Answer: 71.7% (active)

Question: How did the inhibition turn out when `Cn1c(=O)c(=O)n(C)c2cc(S(=O)(=O)CCC(=O)N3CCCCC3)ccc21` was run?
Answer: -3.96%

Question: For `Cc1cccc(Oc2c([N+](=O)[O-])c(=O)n(C)c3ccccc23)c1`, which inhibition is on record?
Answer: -38.4%

Question: For `O=C(NNC(=O)c1cnccc1C(F)(F)F)c1ccc(Cl)cc1`, which inhibition is on record?
Answer: -6.52%

Question: Which inhibition does the source give for `CC[C@]12c3[nH]c4cc(CCC(=O)N(C)C)ccc4c3CCN1C(=O)[C@@H](CC(=O)NCc1ccco1)C[C@@H]2C(=O)N1CCN(C(=O)c2ccco2)CC1` here?
Answer: -5.36%

Question: How did the inhibition turn out when `CC(=O)/C(=N\Nc1ccc(Cl)cc1Cl)Sc1cccc2cccnc12` was run?
Answer: 63.7% (active)

Question: With `N#CC1=C(SCc2ccc(C#N)cc2)N=C(N)C(c2nc(-c3ccccc3)cs2)C12CCCCC2` (stereo not given) as the compound, how does the inhibition read?
Answer: 15.1%

Question: With `Cc1c(CN2CCCC(C(=O)c3cccc(Cl)c3)C2)c(=O)n(-c2ccccc2)n1C` (stereo not given) as the compound, how does the inhibition read?
Answer: 5.82%

Question: With `COc1ccc2c(c1)C(=O)Nc1cc(Cl)ccc1N2` as the compound, how does the inhibition read?
Answer: 10.9%

Question: How did the inhibition turn out when `O=C(Cc1ccc(Cl)cc1)NCc1nc(-c2ccccc2)no1` was run?
Answer: 4.5%

Question: For `COc1cccc(-c2cc(C(=O)N3CCN(c4ccccc4OC)CC3)no2)c1`, which inhibition is on record?
Answer: 56.8% (active)

Question: With `CCOc1ccc(CN(Cc2ccco2)S(=O)(=O)c2ccc(-n3cnnn3)c(OC)c2)cc1` as the compound, how does the inhibition read?
Answer: 50.9% (active)

Question: With `C/C=C/C=C/C(=O)OCC(=O)Nc1ccc(Cl)cc1` as the compound, how does the inhibition read?
Answer: 1.78%

Question: How did the inhibition turn out when `CC(CNc1ccc([N+](=O)[O-])cc1)NC(=O)c1ccccc1Br` (stereo not given) was run?
Answer: 28.5%

Question: For `CCOC(=O)C1CCCN(C(=O)Cn2ncc3c(=O)oc4ccc(C)cc4c32)C1` (stereo not given), which inhibition is on record?
Answer: -3.84%

Question: For `COC(=O)[C@]12CCCCC=C1N(Cc1ccco1)C(=O)[C@H](CC(=O)NCC1CCCCC1)C2`, which inhibition is on record?
Answer: -6.57%

Question: How did the inhibition turn out when `Cc1ccc(OCC(O)CN2CCN(CC(O)COc3ccc(C)cc3Cl)CC2)c(Cl)c1` (stereo not given) was run?
Answer: 4.54%

Question: For `CCCNC(=O)N1CCN(C(=O)NCCC)CC1`, which inhibition is on record?
Answer: -0.62%

Question: For `COc1ccc(N2CCN(C(=O)COc3ccc4c(C)cc(=O)oc4c3)CC2)cc1`, which inhibition is on record?
Answer: -7.37%

Question: With `CCC1CO/C(=C(\C(=C(Cl)Cl)N2CCOCC2)[N+](=O)[O-])N1` (stereo not given) as the compound, how does the inhibition read?
Answer: -3.56%

Question: With `CCOC(=O)c1cnc(SCc2nc(N)nc(Nc3ccc(OC)cc3)n2)nc1N` as the compound, how does the inhibition read?
Answer: -2.38%

Question: Which inhibition does the source give for `Cc1ccc2oc(=O)c3cnn(CC(=O)N4CCCCCC4)c3c2c1` here?
Answer: 57.7% (active)

Question: For `COC1=C/C(=C/c2c(N)n3nc(CC(=O)N4CCOCC4)sc3nc2=O)C=CC1=O`, which inhibition is on record?
Answer: -0.898%

Question: With `O=C(CSc1nc(C2CC2)nc2ccccc12)Nc1cccc(O)c1` as the compound, how does the inhibition read?
Answer: -2.33%

Question: `Fc1ccccc1/C=N/Nc1cc(N2CCCCC2)ncn1` was tested. Which inhibition did it give?
Answer: 53.8% (active)

Question: With `Cc1ccc(NC(=O)C2CCC(C(C)(C)C)CC2)cc1S(=O)(=O)N1CCOCC1` (stereo not given) as the compound, how does the inhibition read?
Answer: -1.74%

Question: With `COc1ccc(NC(=O)N2CCC(Cc3ccccc3)CC2)cc1` as the compound, how does the inhibition read?
Answer: 65.5% (active)

Question: With `CCC1SC(CC)C(=O)N(CC(=O)NC2CCCCC2)C1=O` (stereo not given) as the compound, how does the inhibition read?
Answer: -0.813%

Question: For `COCCCN(C(=O)Cn1ncc2c(=O)oc3ccc(C)cc3c21)C(C)c1ccncc1` (stereo not given), which inhibition is on record?
Answer: -3.25%

Question: How did the inhibition turn out when `CC(OC(=O)c1ccc(-n2cnnn2)cc1)C(=O)NCc1ccccc1` (stereo not given) was run?
Answer: -7.1%

Question: `CC(C)N(Cc1ccccc1)C(=S)Nc1ccc(OC(F)F)cc1` was tested. Which inhibition did it give?
Answer: 53.9% (active)

Question: Which inhibition does the source give for `CCc1ccccc1NC(=O)NCCN1CCCCC1` here?
Answer: 4.39%

Question: With `O=C(NCCN1C(=O)S/C(=C\c2cccnc2)C1=O)c1ccc(S(=O)(=O)N2CCCC2)cc1` as the compound, how does the inhibition read?
Answer: -1.14%

Question: How did the inhibition turn out when `CN1CCN(C(=O)Cn2c(C(F)(F)F)nc3ccccc32)CC1` was run?
Answer: -3.36%

Question: `CCOc1ccc(-c2noc(CCC(=O)NC3CCCC3)n2)cc1OC` was tested. Which inhibition did it give?
Answer: 8.53%

Question: `CCOC(=O)N1CCN(C(=O)C[C@@H]2C[C@@]3(C(=O)OC)CC(C)(C)CC=C3N(Cc3ccco3)C2=O)CC1` was tested. Which inhibition did it give?
Answer: 3.44%

Question: Which inhibition does the source give for `CC(=O)NC(Cc1ccc(F)c(F)c1)C(=O)NC1CCN(C(=O)c2ccc(C)cc2)CC1` (stereo not given) here?
Answer: 1.72%

Question: For `O=C(NCCN1CCOC1=O)C1CCC(=O)N(CCc2ccc(Cl)cc2)C1` (stereo not given), which inhibition is on record?
Answer: 5.95%

Question: With `CC(C)C(c1nnnn1C1CCCC1)N1CCN(c2ccccc2F)CC1` (stereo not given) as the compound, how does the inhibition read?
Answer: 11.7%

Question: For `O=C(CN1CCN(S(=O)(=O)c2ccc(Cl)s2)CC1)N1CCCCC1`, which inhibition is on record?
Answer: -6.5%

Question: How did the inhibition turn out when `COc1ccc(N2C(=O)C(O)C2c2ccc(C)cc2)cc1` (stereo not given) was run?
Answer: -10.7%

Question: With `COc1ccc([C@H]2CC(=O)C=C(/C=C/c3ccc(Cl)cc3)C2)cc1` as the compound, how does the inhibition read?
Answer: 44.1% (active)

Question: For `CC(=O)NC(Cc1ccccc1)C(=O)NC1CCN(c2ncccc2[N+](=O)[O-])CC1` (stereo not given), which inhibition is on record?
Answer: 5.83%

Question: Which inhibition does the source give for `COc1ccc(OCc2cc(C(=O)N3CCCC3)no2)c2ccccc12` here?
Answer: -12.2%

Question: With `COc1ccc(CCNC(=O)CCn2c(=O)c3ccccc3n(CC(=O)NCC3CCCO3)c2=O)cc1OC` (stereo not given) as the compound, how does the inhibition read?
Answer: -15.5%

Question: For `Cc1coc2c(O)cc3c(c12)OC1(N2CCCCC2)C(=O)NCCCC31` (stereo not given), which inhibition is on record?
Answer: 9.31%

Question: How did the inhibition turn out when `Cc1cc(C(=O)N2CCN(c3ccccn3)CC2)c(C)o1` was run?
Answer: -3.6%

Question: How did the inhibition turn out when `CN(C)C(CNC(=O)Cc1ccc([N+](=O)[O-])cc1)c1ccccc1` (stereo not given) was run?
Answer: -5.83%

Question: With `Cc1ccc(S(=O)(=O)N2CCN(C(=O)CSc3cc(C)ccc3C)CC2)c(C)c1` as the compound, how does the inhibition read?
Answer: 64.3% (active)

Question: How did the inhibition turn out when `O=C(Nc1ccc(S(=O)(=O)N2CCCCC2)cc1)C1CCN(C(=O)c2ccc(F)cc2)CC1` was run?
Answer: 17%
